Assay: PhoP-driven GFP expression inhibition, Typhimurium – GFP fluorescence, round 4, synthesized compounds, late-stage follow-up (AID 449741)
Conditions: S. Typhimurium PhoP-regulated promoter-GFP fluorescence, 4 h; series mostly up to 150 µM; inhibition: at the top concentration;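 active = inhibition above 30% at one or more tested concentrations in the dose response; inactive = inhibition below 30% at every tested concentration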

inhibition, inactive:
N#Cc1ccc(CN2CCCN(C(=O)Nc3ccc(Cl)cc3)C2)cc1 -21.8%
S=C(NCc1ccc(Cl)cc1)Nc1cccc(Br)c1 -24.5%
S=C(NCc1ccc(Cl)cc1)Nc1ccccc1Br 15.6%
CN1CCN(C(=S)NCc2ccc(Cl)cc2)CC1 -1.03%
S=C(NCc1ccc(Cl)cc1)Nc1ccccc1I 18.9%
O=C(Nc1ccc(Cl)cc1)N1CCCN(Cc2cccc(F)c2)C1 -5.94%
S=C(NCc1ccc(Cl)cc1)NC1CCCCC1 13.3%
S=C(NCc1ccc(Cl)cc1)Nc1ccc(I)cc1 21%
FC(F)(F)c1ccccc1NC(=S)NCc1ccc(Cl)cc1 -11.8%
O=C(NC1CCCCC1)N1CCCN(Cc2ccccc2F)C1 -4.34%
O=C(Nc1ccc(Cl)cc1)N1CCN(Cc2ccccc2F)C1 -1.2%
S=C(NCc1ccc(Cl)cc1)NC1CCOCC1 -13.7%
FC(F)(F)c1ccc(NC(=S)NCc2ccc(Cl)cc2)cc1 -9.89%
S=C(NCc1ccccc1)NCc1ccc(Cl)cc1 -20.5%
COc1cccc(CNC(=S)Nc2ccncc2)c1 -30.7%
S=C(NCc1ccc(Cl)cc1)NN1CCOCC1 28.7%
Cc1ccccc1NC(=O)N1CCCN(Cc2ccccc2F)C1 -9.77%
O=C(Nc1ccc(Cl)cc1)N1CCCN(Cc2cccc(Br)c2)C1 -26.9%
S=C(NCc1ccc(Cl)cc1)Nc1ccncn1 29.9%
S=C(NCc1ccc(Cl)cc1)Nc1ccccn1 24.6%

— PubChem BioAssay AID449741 (Southern Research Specialized Biocontainment Screening …, 2010)
